p53null 39C kill: kills p53 null cells at the nonpermissive temperature; H1299 p53-null (neo) cells, 39C, ATPlite viability, 24 h; Potency, µM (titrated, usually from 46.1 µM), actives largely listed as cytotoxic; actives 0.97% (n = 55,000); AID 904; note: nearly all actives have a fitted effect of over 50% in size
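Cells seeded at 600/well, 37C overnight. Compound added (up to 46 uM), plates shifted to 39C for 24 hr. ATPlite added, luminescence read after 20 min at room temperature.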
S16 F2sN tox: toxic to S16 Pmp22-F2sN Schwann cells. AID 1508642. actives 0.48% (n = 43,000). S16 Pmp22-F2sN Schwann cells viability, CellTiter-Glo, 24 h. Potency, µM (doses to about 57.5 µM), usual class: cytotoxic; note: nearly all actives have a fitted effect of over 65% in size
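Rat S16 Schwann reporter line, 24 h treatment with library compounds delivered at 23 nL per well. Cell viability by CellTiter-Glo luminescence.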
mTORC1 inh: inhibitors of mTORC1 signaling in Tsc2-/- p53-/- MEF cells | Tsc2-/- p53-/- MEF, phospho-rpS6 immunofluorescence/PI, 24 h | actives 0.78% (n = 44,000) | Potency, µM (highest dose often 38.3 µM), usual class: inhibitors | AID 493208; note: nearly all actives have a fitted effect of over 50% in size
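Read-out: phospho-S6 Alexa-488 intensity over PI intensity per well, scored as % active cells using thresholds from rapamycin (7.5 nM) and DMSO controls. Tsc2-/-, p53-/- MEFs exposed to compound for 24 h; PI cell count recorded as viability.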
p53null 32C kill: p53 null cell cytotoxicity, permissive temperature. Potency, µM (series often up to 46.1 µM), hits mostly cytotoxic. actives 0.62% (n = 55,000). H1299-neo p53 null cells, ATP luminescence, 24 h, 32C; note: nearly all actives have a fitted effect of over 55% in size
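H1299-neo (p53-null) cells, 600/well, were pre-incubated overnight at 37C, then exposed to compounds at up to 46 uM for 24 hr at 32C. Viability was measured as ATP content by luminescence, and AC50 values came from Hill fits.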
PMP22 txn: modulators of PMP22 gene transcription in S16 Schwann cells; S16 Pmp22-F2sN Schwann cells (luciferase reporters placed in the Pmp22 gene), FLuc/NLuc coincidence luminescence, 24 h; Potency, µM (top dose mostly 57.5 µM), most hits filed as inhibitors; actives 2% (n = 43,000); active = clear falling dose curves in both reporters; inconclusive = both reporters move, but less clearly or upward; inactive = either reporter flat; the % is the NLuc reporter signal
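Luminescent read-out of sequential FLuc and NLuc signals from a reporter embedded in the Pmp22 3' UTR of S16 Schwann cells, taken after 24 h compound exposure at 37C; compounds reducing both signals score as inhibitors of expression.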
A number is an active result; - = inactive; ? = inconclusive; . = no result shown. Compounds with a hit are over-represented: about 3.2% of the library has one in this group of screens. Unless noted, calls come from the whole dose curve; as a rule, active = well fitted curve in the direction sought with a large enough effect; inconclusive = small, poorly fitted or top-dose-only effect, or another doubt; inactive = no such curve, though single readings can be large; an effect the other way counts as inactive or inconclusive.

SMILES | p53null 39C kill | S16 F2sN tox | mTORC1 inh | p53null 32C kill | PMP22 txn
Cc1ccc(C)c(NC(=O)Cn2nnc(C(=O)NCc3ccco3)c2N)c1 | - | ? | - | - | 10µM
COc1ccccc1NC(=O)C1CCC(CNS(=O)(=O)c2ccc3c(c2)CC(C)N3C(C)=O)CC1 (stereo unspecified) | - | ? | ? | - | 19µM
COc1ccc(N2C(=O)CSC23C(=O)N(Cc2cccc(C(F)(F)F)c2)c2ccccc23)cc1 (stereo unspecified) | - | - | - | - | ?
CCOC(=O)c1ccccc1NC(=O)n1ncc2cc(Cl)ccc21 | - | - | - | - | -
Cc1ccc(C)c(CN2CCC(CNC(=O)Nc3ccc(Br)cc3F)CC2)c1 | ? | 28µM | ? | - | ?
COc1ccc(Cl)cc1NC(=O)c1c(NCc2cccnc2)sc2c1CCC(C)C2 (stereo unspecified) | - | ? | 5.8µM | ? | ?
COc1ccc(S(=O)(=O)c2c(Nc3ccccc3F)sc(C(=O)c3cccc(OC)c3)c2N)cc1 | - | ? | - | - | 4µM
O=C(Nc1cnn(Cc2ccc(Cl)cc2Cl)c1)c1noc2c1CCc1ccccc1-2 | - | . | - | - | .
O=C(CCS(=O)(=O)c1ccccc1)N(Cc1cccnc1)c1nc2c(Cl)cccc2s1 | - | ? | - | - | ?
Cc1ccc(OC(=O)c2cc(-c3ccc4c(c3)OCCO4)on2)cc1C | 25µM | ? | - | ? | -
Cc1c(C(=O)OCCOc2ccccc2)[nH]c2c1C(=O)CC(c1ccccc1Cl)C2 (stereo unspecified) | ? | ? | 1.3µM | - | 5.3µM
O=C(CCCN1C(=O)C(c2ccccc2)Oc2cccnc21)Nc1ccccc1C(F)(F)F (stereo unspecified) | - | - | - | - | ?
CC(C)c1ccc(NC(=O)Cn2cc(S(=O)(=O)N3CCN(c4ccccc4F)CC3)c3ccccc3c2=O)cc1 | - | - | - | - | -
Cc1cccc(NC(=O)c2cc(-c3ccc4c(c3)OCCO4)on2)c1 | 1.3µM | - | - | 1.3µM | -
CCOC(=O)N1CCc2c(sc3c2c(=O)n(CCc2ccccc2)c(=O)n3CC(=O)Nc2ccccc2C)C1 | - | - | - | - | -
CCCSc1oc(-c2cccs2)nc1S(=O)(=O)c1ccc(C)cc1 | - | - | - | - | -
O=c1c2sc3ccccc3c2n(Cc2ccc(Cl)cc2)c(=O)n1Cc1ccco1 | - | ? | - | - | ?
COc1cccc(-n2c(=O)c3c(C)c(C(=O)N(C)C)sc3n(CC(=O)Nc3ccc(C)cc3Cl)c2=O)c1 | - | ? | - | - | ?
Cc1cccc(-n2cnc3cc(C(=O)NC4CCCCCC4)ccc32)c1 | - | ? | 9.3µM | - | ?
N#Cc1c(-n2ncnc2-c2ccc(F)cc2)sc2c1CCCCC2 | ? | - | - | 10µM | -
CCN(C(=O)CSc1nc(-c2ccc(C(C)C)cc2)no1)c1ccccc1 | - | - | - | - | -
CCn1c(=N)n(CCOc2ccc(Br)cc2)c2ccccc21 | - | ? | 13µM | - | ?
COC(=O)c1c(-c2ccc(Cl)cc2)noc1N1CCN(c2ccc(C(C)=O)cc2)CC1 | - | ? | - | - | 2.7µM
COC(=O)c1cc(S(=O)(=O)N2CCN(c3cccc(C)c3)C(C)C2)cn1C (stereo unspecified) | 13µM | - | - | - | -
CCc1ccc(S(=O)(=O)c2cn(Cc3ccc(OC)cc3)c3cc(OC)c(OC)cc3c2=O)cc1 | - | - | - | - | -
SMILES | p53null 39C kill | S16 F2sN tox | mTORC1 inh | p53null 32C kill | PMP22 txn
COC(=O)c1c(-c2ccc(Cl)cc2)noc1N1CCN(c2ccc(OC)cc2)CC1 | ? | ? | - | - | 6µM
Cc1cc(C)c(NC(=O)Cn2c(=O)n(Cc3ccc4c(c3)OCO4)c(=O)c3ccccc32)c(C)c1 | - | - | - | - | ?
COc1ccc(-c2csc3ncnc(Nc4ccc(OC)cc4OC)c23)cc1 | - | - | - | - | ?
COc1cc(Cl)c(NS(=O)(=O)c2ccc3c(c2)CC(C)N3C(=O)C2CCC2)c(OC)c1 (stereo unspecified) | - | ? | - | - | 12µM
Cc1cccc(Cn2c(Cc3ccccc3)nc3ccccc32)c1 | 20µM | - | - | - | -
CCCOc1ccc(C(=O)Nc2ccc(NC(=O)c3ccccc3)c(Br)c2)cc1 | - | ? | 18µM | - | ?
COc1cccc(C2C=C(c3ccc(C)cc3)Nc3c(C(=O)Nc4ccc(F)cc4)cnn32)c1OC (stereo unspecified) | - | ? | - | - | ?
CCn1c(CN2CCCCC2)nc2cc(NC(=O)c3ccc([N+](=O)[O-])cc3)ccc21 | - | ? | - | - | -

Screening data as filed in PubChem.
